Experiment [1] in a line: ATG_M_61_CIS: Attagene CIS-FACTORIAL HepG2 Assay for M61 Transcription Factor (Internal Marker) (AID 2282937; active = hit-call score of the fitted dose curve at least 0.9, where 1 is the maximum; inactive = score below 0.9). The note with it: HepG2 Attagene CIS-FACTORIAL M61 internal marker reporter; actives raise or lower the signal. In a few lines:
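Fluorescence from labelled cDNA fragments, separated by capillary electrophoresis, quantifies reporter induction. HepG2 cells bearing transiently transfected cis-promoter MRTUs were incubated with test chemical for 24 h; DMSO defined baseline for gain/loss fitting.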

Experiment [2] is described as follows: ATG_EGR_CIS: Attagene CIS-FACTORIAL HepG2 Assay for human Early Growth Response 1 (EGR1) (AID 2282938; active = hit-call score of the fitted dose curve at least 0.9, where 1 is the maximum; inactive = score below 0.9). The note with it: HepG2 Attagene CIS-FACTORIAL EGR reporter mRNA; actives raise or lower the signal. In a few lines: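 Cell-based multiplex transcription assay: HepG2 carrying transfected cis-element reporter units, 24 h chemical treatment. Fluorescence from capillary electrophoresis of RT-PCR products gives mRNA levels; fitting is bidirectional relative to DMSO.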

Experiment [3] can be described thus: ATG_GRE_CIS: Attagene CIS-FACTORIAL HepG2 Assay for human Glucocorticoid Response Elements (GRE) (AID 2282947; active = hit-call score of the fitted dose curve at least 0.9, where 1 is the maximum; inactive = score below 0.9). The note with it: HepG2 GRE cis-reporter, Attagene multiplex mRNA; actives raise or lower the signal. In a few lines:
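Assay uses human hepatoma HepG2 cells transfected with cis-promoter reporter units, exposed 24 h. mRNA from reporters detected by RT-PCR plus capillary electrophoresis; DMSO serves as negative control and baseline.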

Experiment [4] is described as follows: ATG_M_06_CIS: Attagene CIS-FACTORIAL HepG2 Assay for M06 Transcription Factor (Internal Marker) (AID 2282950; active = hit-call score of the fitted dose curve at least 0.9, where 1 is the maximum; inactive = score below 0.9). The note with it: HepG2 Attagene CIS-FACTORIAL M06 internal marker reporter; actives raise or lower the signal. Summed up:
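One of many multiplexed endpoints: HepG2 reporter mRNA after 24 h dosing, detected by RT-PCR and capillary electrophoresis fluorescence; gain or loss of signal analysed against DMSO.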

The nature of experiment [5]: ATG_RORE_CIS: Attagene CIS-FACTORIAL HepG2 Assay for human RAR-related Orphan Receptor Element (RORE) (AID 2282959; active = hit-call score of the fitted dose curve at least 0.9, where 1 is the maximum; inactive = score below 0.9). The note with it: HepG2 Attagene cis-factorial RORE reporter, mRNA; actives raise or lower the signal. In a few lines:
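Fluorescence intensity of reporter-specific cDNA fragments, separated by capillary electrophoresis, gives the signal. Source: HepG2 liver cells transiently transfected with cis-element reporters and exposed 24 h; DMSO-normalized bidirectional fit.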

Experiment [6] in a line: ATG_TGFb_CIS: Attagene CIS-FACTORIAL HepG2 Assay for human Transforming Growth Factor (TGF) (AID 2282967; active = hit-call score of the fitted dose curve at least 0.9, where 1 is the maximum; inactive = score below 0.9). The note with it: HepG2 Attagene CIS TGFb reporter, mRNA transcription; actives raise or lower the signal. In a few lines: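 After a 24-hour incubation with compound, transfected HepG2 cells were lysed for RNA; reporter cDNA was amplified, fluorescently end-labeled and separated by CE. DMSO served as baseline for bidirectional fits.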

For experiment [7], the target named is Hepatocyte nuclear factor 4-alpha (Homo sapiens) (UniProt P41235). Description: ATG_HNF4a_TRANS: Attagene TRANS-FACTORIAL HepG2 Assay for human Hepatocyte Nuclear Factor 4 alpha (HNF4a) (AID 2282982). The note with it: HepG2 HNF4a transactivation reporter, mRNA readout. In a few lines: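 Transfected HepG2 reporter cells are dosed for 24 h; reporter RNA is reverse-transcribed, amplified, fluorescently labelled and HpaI-digested before CE sizing. Positive-direction fit against DMSO.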

A short description of experiment [8]: ATG_M_06_TRANS: Attagene TRANS-FACTORIAL HepG2 Assay for M06 Transcription Factor (Internal Marker) (AID 2282983). As to conditions: HepG2 Attagene TRANS M06 internal marker reporter. In a few lines: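 HepG2 cells transiently transfected with multiplexed GAL4-UAS reporter transcription units; after 24 h compound exposure, reporter mRNA measured by RT-PCR, FAM-labelled primer extension, HpaI digestion and capillary electrophoresis. Gain-of-signal fitted versus DMSO baseline; background control readout.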

Experiment [9] concerns the target Nuclear respiratory factor 1 (Homo sapiens) (UniProt Q16656). Description: ATG_NRF1_CIS: Attagene CIS-FACTORIAL HepG2 Assay for human Nuclear Respiratory Factor 1 (NRF1) Orphan Gene (AID 2282987; active = hit-call score of the fitted dose curve at least 0.9, where 1 is the maximum; inactive = score below 0.9). As to conditions: HepG2 NRF1 cis-element reporter, Attagene multiplex; actives raise or lower the signal. Summed up: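 Transcriptional reporter readout, one component of a 52-endpoint multiplexed HepG2 panel. Exposure 24 h; mRNA detected via RT-PCR and fluorescent capillary electrophoresis; fitting in both directions against DMSO.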

Experiment [10] can be described thus: ATG_NFI_CIS: Attagene CIS-FACTORIAL HepG2 Assay for human Nuclear Factor I (NFI) (AID 2282989; active = hit-call score of the fitted dose curve at least 0.9, where 1 is the maximum; inactive = score below 0.9). The note with it: HepG2 cis-regulatory reporter, NFI response element transcription; actives raise or lower the signal. In a few lines: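 Reporter transcription driven by endogenous transcription factors in HepG2 cells; 24 h treatment. Quantitation by labelled RT-PCR fragments on capillary electrophoresis, gain- or loss-of-signal relative to DMSO.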

Experiment [11] concerns the target human Retinoid X Receptor beta (RXRb), RXRB (gene 6257) (UniProt P28702). In words: ATG_RXRb_TRANS: Attagene TRANS-FACTORIAL HepG2 Assay for human Retinoid X Receptor beta (RXRb) (AID 2283013). Summed up: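 HepG2 cells transiently transfected with multiplexed reporter units driven by GAL4-UAS and exogenous chimeric NR-Gal4 proteins; treated 24 h. Reporter mRNA measured by RT-PCR, 6-FAM labelling and capillary electrophoresis; gain-of-signal fitted versus DMSO baseline.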

Experiment [12] is described as follows: ATG_PPRE_CIS: Attagene CIS-FACTORIAL HepG2 Assay for human Peroxisome Proliferator-activated Response Element (PPRE) (AID 2282958; active = hit-call score of the fitted dose curve at least 0.9, where 1 is the maximum; inactive = score below 0.9). The note with it: HepG2 PPRE cis-element reporter, Attagene transcription factor profiling; actives raise or lower the signal. In a few lines: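 Multiplexed reporter transcription units under cis-regulatory promoters were transfected into HepG2 cells to capture endogenous factor activity. A 24 h incubation preceded RNA isolation and fluorescent RT-PCR fragment analysis.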

The target of experiment [13] is Nuclear receptor subfamily 1 group I member 2 (Homo sapiens) (UniProt O75469). In words: ATG_PXR_TRANS: Attagene TRANS-FACTORIAL HepG2 Assay for human Pregnane X Receptor (PXR) (AID 2283008). In a few lines:
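Measures mRNA induction of a GAL4-UAS-driven reporter in human HepG2 cells transiently expressing PXR fused to Gal4, following 24 h treatment. DMSO served as negative control and baseline.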

Experiment [14] addresses Cellular tumor antigen p53 (Homo sapiens) (UniProt P04637). In words: TOX21_p53_BLA_p2_ratio: Tox21 HCT-116 p53 Agonism Beta-lactamase Assay, Ratio, Phase 2 (AID 2283592). Summed up:
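HCT116 cells carrying a p53-responsive beta-lactamase reporter were plated, incubated 5 h at 37C, then dosed with compounds in DMSO (217-fold dilution) for 16 h. CCF4-AM substrate was added for 2 h at room temperature; the 460/530 nm emission ratio gave gain-of-signal activity relative to DMSO.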

The target is the same in experiment [15]. In words: TOX21_p53_BLA_p3_ratio: Tox21 HCT-116 p53 Agonism Beta-lactamase Assay, Ratio, Phase 3 (AID 2283596). In a few lines:
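HCT116 p53-bla cells (4000/well) given compound in DMSO (217-fold dilution) after 5 h, incubated 16 h at 37C. CCF4-AM substrate 2 h at room temperature; 460/530 nm emission ratio, gain fitted against DMSO.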

The target is the same in experiment [16]. In words: TOX21_p53_BLA_p5_ratio: Tox21 HCT-116 p53 Agonism Beta-lactamase Assay, Ratio, Phase 5 (AID 2283599). In a few lines:
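Beta-lactamase reporter ratio (blue 460 nm over green 530 nm, 405 nm excitation) after 2 h CCF4-AM loading, in HCT-116 cells exposed 16 h at 37 C to compounds pinned at 217-fold dilution. Increases relative to DMSO baseline scored.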

A short description of experiment [17]: TOX21_p53_BLA_p5_viability: Viability Assessment in the Tox21 HCT-116 p53 Agonism Beta-lactamase Assay, Phase 5 (AID 2283600). Summed up:
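Cells were plated at 4000/well, rested 5 h at 37C, then given compounds in DMSO (217-fold dilution) for 16 h at 37C, 5% CO2. Following the CCF4-AM beta-lactamase read, CellTiter-Glo was added and luminescence was read after 30 min at room temperature.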

Experiment [18] deals with Cellular tumor antigen p53 (Homo sapiens) (UniProt P04637). In words: TOX21_p53_BLA_p4_ratio: Tox21 HCT-116 p53 Agonism Beta-lactamase Assay, Ratio, Phase 4 (AID 2283601). Summed up:
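Signal is the blue/green (460nm/530nm) ratio of cleaved versus uncleaved CCF4-AM substrate, read after 2 h substrate loading. Cells were HCT116 carrying the p53-responsive beta-lactamase reporter, dosed 16 h at 37C, 5% CO2; CellTiter-Glo measured in parallel.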

Experiment [19] concerns the target Retinoic acid receptor RXR-alpha (Homo sapiens) (UniProt P19793). Description: ATG_RXRa_TRANS: Attagene TRANS-FACTORIAL HepG2 Assay for human Retinoid X Receptor alpha (RXRa) (AID 2283012). Summed up:
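HepG2 cells transiently transfected with multiplexed GAL4-UAS reporter units and chimeric NR-GAL4 fusions, dosed 24 h. Reporter mRNA measured by RT-PCR, FAM labelling, HpaI digestion and capillary electrophoresis; gain-of-signal fitted relative to DMSO baseline.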

Experiment [20] can be described thus: ATG_M_19_TRANS: Attagene TRANS-FACTORIAL HepG2 Assay for M19 Transcription Factor (Internal Marker) (AID 2282974). The note with it: HepG2 Attagene TRANS-FACTORIAL M19 internal marker reporter. Summed up:
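Measured here: internal-marker reporter transcript from HepG2 cells transfected with MRTUs, harvested at 24 h. cDNA PCR products were 6-FAM labelled by primer extension, cut with HpaI for 2 h at 37 C, and resolved by CE.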

Records with an inconclusive call do not appear. Activity calls are given as the source filed them. The calls were made as follows, unless noted: active = hit-call score of the fitted dose curve at least 0.9, where 1 is the maximum; inconclusive = response in the unintended direction; inactive = score below 0.9.

Chain of Nuclear receptor subfamily 1 group I member 2 (Homo sapiens) (O75469 whole entry, looked up, the tested form may be a part): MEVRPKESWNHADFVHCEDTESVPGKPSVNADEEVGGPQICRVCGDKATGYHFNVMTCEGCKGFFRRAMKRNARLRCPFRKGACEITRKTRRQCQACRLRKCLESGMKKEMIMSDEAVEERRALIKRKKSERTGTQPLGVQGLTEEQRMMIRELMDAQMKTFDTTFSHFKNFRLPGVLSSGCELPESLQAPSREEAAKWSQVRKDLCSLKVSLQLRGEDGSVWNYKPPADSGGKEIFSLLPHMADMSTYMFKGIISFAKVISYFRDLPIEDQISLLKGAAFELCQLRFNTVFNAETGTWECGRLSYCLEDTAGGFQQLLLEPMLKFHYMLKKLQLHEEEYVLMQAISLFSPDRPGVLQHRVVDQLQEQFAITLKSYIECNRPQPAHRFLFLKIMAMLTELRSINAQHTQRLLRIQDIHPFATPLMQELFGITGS
Chain of human Retinoid X Receptor beta (RXRb), RXRB (gene 6257) (P28702 whole entry, looked up, the tested form may be a part): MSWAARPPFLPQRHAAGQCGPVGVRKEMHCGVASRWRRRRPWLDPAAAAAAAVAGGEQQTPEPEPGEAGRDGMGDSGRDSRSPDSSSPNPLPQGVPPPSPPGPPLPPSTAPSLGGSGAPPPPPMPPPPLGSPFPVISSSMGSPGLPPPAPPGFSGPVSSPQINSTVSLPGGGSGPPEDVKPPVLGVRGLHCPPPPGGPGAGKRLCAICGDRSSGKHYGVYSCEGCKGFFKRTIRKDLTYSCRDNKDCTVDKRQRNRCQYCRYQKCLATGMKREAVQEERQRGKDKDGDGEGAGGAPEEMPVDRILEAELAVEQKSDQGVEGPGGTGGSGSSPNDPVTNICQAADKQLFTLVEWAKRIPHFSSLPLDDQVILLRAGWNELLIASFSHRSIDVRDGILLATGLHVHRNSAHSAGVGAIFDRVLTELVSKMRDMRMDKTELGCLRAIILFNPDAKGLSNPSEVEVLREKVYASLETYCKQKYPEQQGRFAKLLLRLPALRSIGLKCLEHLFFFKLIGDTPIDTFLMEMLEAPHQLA
Chain of Cellular tumor antigen p53 (Homo sapiens) (P04637 whole entry, looked up): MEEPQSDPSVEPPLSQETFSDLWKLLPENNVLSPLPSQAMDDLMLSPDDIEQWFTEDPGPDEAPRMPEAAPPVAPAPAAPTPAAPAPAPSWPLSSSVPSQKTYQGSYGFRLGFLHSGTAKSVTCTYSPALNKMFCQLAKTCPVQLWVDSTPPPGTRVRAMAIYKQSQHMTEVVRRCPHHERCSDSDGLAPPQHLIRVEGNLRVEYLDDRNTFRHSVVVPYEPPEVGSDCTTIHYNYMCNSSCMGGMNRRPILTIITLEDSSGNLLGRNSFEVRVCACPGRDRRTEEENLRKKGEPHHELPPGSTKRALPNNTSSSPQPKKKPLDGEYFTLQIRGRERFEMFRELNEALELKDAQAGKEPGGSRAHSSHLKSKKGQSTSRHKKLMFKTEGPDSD
Chain of Nuclear respiratory factor 1 (Homo sapiens) (Q16656 whole entry, looked up): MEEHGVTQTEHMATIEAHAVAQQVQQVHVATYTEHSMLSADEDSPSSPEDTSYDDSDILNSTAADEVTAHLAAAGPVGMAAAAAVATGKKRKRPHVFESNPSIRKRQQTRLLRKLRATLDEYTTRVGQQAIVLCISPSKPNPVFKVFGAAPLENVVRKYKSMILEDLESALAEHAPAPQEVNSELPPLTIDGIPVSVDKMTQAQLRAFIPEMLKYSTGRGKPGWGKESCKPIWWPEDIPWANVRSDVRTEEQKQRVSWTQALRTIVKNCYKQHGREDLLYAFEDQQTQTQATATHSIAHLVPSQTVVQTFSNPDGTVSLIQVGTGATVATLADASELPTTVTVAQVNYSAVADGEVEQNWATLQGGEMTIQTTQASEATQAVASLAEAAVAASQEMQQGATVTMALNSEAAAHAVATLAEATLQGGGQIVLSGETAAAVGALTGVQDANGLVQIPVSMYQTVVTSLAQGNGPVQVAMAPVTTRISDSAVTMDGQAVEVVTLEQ
Chain of Hepatocyte nuclear factor 4-alpha (Homo sapiens) (P41235 whole entry, looked up): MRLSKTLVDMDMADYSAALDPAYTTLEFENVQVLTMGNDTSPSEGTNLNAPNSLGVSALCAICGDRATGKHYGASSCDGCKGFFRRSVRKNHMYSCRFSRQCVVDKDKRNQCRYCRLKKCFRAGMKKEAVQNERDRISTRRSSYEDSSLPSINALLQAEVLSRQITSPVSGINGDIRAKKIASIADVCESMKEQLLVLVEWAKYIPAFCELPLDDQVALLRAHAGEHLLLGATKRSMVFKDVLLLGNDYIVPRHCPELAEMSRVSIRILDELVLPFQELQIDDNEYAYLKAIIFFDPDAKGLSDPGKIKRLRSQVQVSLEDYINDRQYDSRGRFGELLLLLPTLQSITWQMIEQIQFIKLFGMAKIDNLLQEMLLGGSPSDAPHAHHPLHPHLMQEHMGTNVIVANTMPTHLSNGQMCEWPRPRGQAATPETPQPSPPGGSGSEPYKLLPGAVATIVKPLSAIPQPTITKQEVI
Chain of Retinoic acid receptor RXR-alpha (Homo sapiens) (P19793 whole entry, looked up, the tested form may be a part): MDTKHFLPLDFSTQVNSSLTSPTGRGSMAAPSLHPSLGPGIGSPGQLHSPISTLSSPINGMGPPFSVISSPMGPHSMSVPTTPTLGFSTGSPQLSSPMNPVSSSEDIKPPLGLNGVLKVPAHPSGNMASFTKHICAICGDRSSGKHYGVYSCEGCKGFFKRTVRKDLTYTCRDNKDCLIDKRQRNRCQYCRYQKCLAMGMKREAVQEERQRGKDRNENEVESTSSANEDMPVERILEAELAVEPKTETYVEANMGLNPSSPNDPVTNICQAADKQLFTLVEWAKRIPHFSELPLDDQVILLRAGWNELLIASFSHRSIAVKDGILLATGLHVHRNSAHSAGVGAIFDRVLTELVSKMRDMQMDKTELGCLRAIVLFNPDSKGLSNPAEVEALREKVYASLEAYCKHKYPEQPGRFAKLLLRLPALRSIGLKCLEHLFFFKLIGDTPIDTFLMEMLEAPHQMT

As to `CCC1CCC(=O)O1` (stereo unspecified), the result in experiment [1], in [2], in experiment [3], in [4], in experiment [5] and in experiment [6] was inactive. Besides, the compound was called inactive in [7], in experiment [8], in [9], in [10] and in experiment [11].

For the compound `CC(C)[C@@H](C(=O)O[C@@H](C#N)c1cccc(Oc2ccccc2)c1)c1ccc(Cl)cc1`, the compound was classed as inactive in experiment [2], in [12], in experiment [5], in experiment [6], in [8] and in experiment [9]. In addition, the compound was classed as inactive in [11], in [14], in [15], in experiment [16], in experiment [17] and in [18]. For the same compound, the AC50 in [13] was 0.752 µM (active).

Take `CCC(C)c1cc([N+](=O)[O-])cc([N+](=O)[O-])c1OC(=O)C=C(C)C` (stereo unspecified): the result in [1], in experiment [3], in [4], in [12], in experiment [5] and in [6] was inactive. Also, the result in [7], in experiment [8], in [19], in experiment [11] and in experiment [17] was inactive. Further, the AC50 in [10] is 25.5 µM (active); in experiment [13], 1.6 µM (active); in experiment [14] it was 13.8 µM (active); in [15], 13.9 µM (active); in experiment [16], 10.3 µM (active); in experiment [18], 14.3 µM (active).

As for `O=C(O)CCl`, the result in experiment [1], in [2], in experiment [3], in experiment [4], in experiment [5] and in experiment [6] was inactive. The call in experiment [20], in experiment [7], in experiment [9], in experiment [19] and in experiment [11] was inactive.

In the case of `CC1CCC(=O)O1` (stereo unspecified), the outcome in [1], in experiment [2], in experiment [3], in [5], in experiment [6] and in [20] was inactive. For the same compound, the result in experiment [7], in [9], in experiment [10], in experiment [13], in experiment [14] and in [15] was inactive. Moreover, the outcome in experiment [16] and in [18] was inactive.

The values are drawn from PubChem BioAssay (EPA / NIEHS).
